TGFb inhibitor – blocks TGF-b signaling; Potency, µM (top dose mostly 46.1 µM), actives largely listed as inhibitors; HepG2 CAGA-GFP TGF-b/SMAD3 reporter, GFP fluorescence, 18 h; TGF-beta stimulated, 500 pg/mL final; 410,000 compounds, 1.2% hits; AID 588855; further: nearly all actives have a fitted effect of over 65% in size
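Read-out: total well GFP (ex488/em500-530) summed from mean per-cell fluorescence. Cells: HEPG2 CAGA-GFP, 1% FBS DMEM, 18 h at 37 degrees C with 500 pg/mL final TGF-beta. Unstimulated wells served as the full-inhibition control; stimulated DMSO wells = 0%.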
A549 viability – kills or reduces viability of A549 cells in Nrf2 counter-screen; A549 ARE-Fluc cells, CellTiter-Fluor viability, 18-24 h; Potency, µM (series often up to 46 µM), hits mostly inhibitors; AID 504648; 390,000 compounds, 0.16% hits
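A549 ARE_Fluc cells in 5% FBS OPTI-MEM were exposed to compounds in concentration-response for 18-24 h at 37 deg C. Viability was read by CellTiter-Fluor fluorescence (Ex 405/Em 525) after 30 min, before the luciferase read.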
HepG2 tox-1 – kills HepG2 cells in TGF-b inhibitor counter-screen; Potency, µM (series often up to 46.1 µM), most hits filed as cytotoxic; 410,000 compounds, 0.76% hits; HepG2 CAGA-GFP viability, ATP luminescence, 18 h
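HepG2 CAGA-GFP cells (1000/well, DMEM with 1% FBS) received compound, then TGF-beta at 500 pg/mL final, and were incubated 18 hours at 37 degrees C. Viability was read by CellTiter-Glo luminescence. Media-only wells were set as complete cell-killing and DMSO as no toxicity.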
S2 tox – reduces viability in counter-screen for ATXN expression inhibitors; 400,000 compounds, 0.49% hits; Potency, µM (titrated, usually from 56.7 µM), usual class: cytotoxic; S2 cells (HEK-293 line with an ATXN2-luciferase reporter) viability, CellTiter-Fluor protease fluorescence, 24 h; further: nearly all actives have a fitted effect of over 40% in size
ATXN2 expr inh – inhibitors of ATXN2 expression. Potency, µM (doses to about 57 µM), usual class: inhibitors. AID 1745845. HEK-293 ATXN2-luciferase reporter, luminescence, 24 h. 360,000 compounds, 0.72% hits; further: nearly all actives have a fitted effect of over 55% in size
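qHTS (up to 57 uM final) was run with 24 h compound exposure of reporter cells at 37 °C. Each well was multiplexed: SteadyGlo luminescence measured ATXN2-luciferase expression after a fluorogenic Gly-Phe-AFC viability readout (25 uM final).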
Nrf2 block – Nrf2 pathway inhibition; AID 504444; Potency, µM (titrated, usually from 46 µM), hits mostly inhibitors; 360,000 compounds, 2.1% hits; A549 ARE-Fluc reporter, luciferase luminescence, 18-24 h; further: nearly all actives have a fitted effect of over 60% in size
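A549 ARE_Fluc cells, 5000/well, 5% FBS OPTI-MEM; compounds in dose-response, 18-24 h at 37 °C/5% CO2; CellTiter-Fluor viability read (Ex 405/Em 525), then BugLite luciferase luminescence = Nrf2 activity.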
TGFb CAGA inh – confirmation of TGF-b signaling inhibitors in HepG2 reporter cells. AID 720534. shares compounds with TGFb inhibitor. Potency, µM (series often up to 46.1 µM), actives largely listed as inhibitors. 1,600 compounds, 63% hits. HepG2 CAGA-GFP TGF-b reporter, GFP fluorescence, 18 h; cells stimulated with TGF-beta, 500 pg/mL; further: nearly all actives have a fitted effect of over 65% in size
HepG2 tox-2 – counter-screen for TGF-b inhibitors: cytotoxicity in HepG2 cells | shares compounds with TGFb inhibitor | HepG2 CAGA-GFP viability, ATP luminescence, 18 h; cells stimulated with TGF-beta, 500 pg/mL | Potency, µM (series often up to 46.1 µM), usual class: inhibitors | 1,600 compounds, 27% hits; further: nearly all actives have a fitted effect of over 70% in size
TGFb CCL64 inh – orthogonal confirmation of TGF-b inhibitors in CCL64 cells; 1,600 compounds, 41% hits; shares compounds with TGFb inhibitor; AID 720536; Potency, µM (highest dose often 46.1 µM), usual class: inhibitors; CCL64 CAGA-GFP reporter, TGF-b stimulated, GFP fluorescence, 18 h; further: nearly all actives have a fitted effect of over 65% in size
TGFb COP inh – validation of TGF-b inhibitors in HepG2 COP promoter reporter; shares compounds with TGFb inhibitor; HepG2 COP-GFP TGF-b reporter, GFP fluorescence, 18 h; cells stimulated by added recombinant TGF-beta; Potency, µM (highest dose often 46.1 µM), hits mostly inhibitors; 1,600 compounds, 3% hits; further: nearly all actives have a fitted effect of over 70% in size
Of the large screens only hits and unclear results are named; the others gave an inactive call (follow-up assays come after a bar, where shown). This is a sample that favours compounds with a hit; in the whole collection about 3.8% have one here. The call rests on the fitted dose curve; in most records, active means well fitted curve in the direction sought with a large enough effect; inconclusive means small, poorly fitted or top-dose-only effect, or another doubt; inactive means no such curve, though single readings can be large; an effect the other way counts as inactive or inconclusive.

CCSc1nnc(-c2c[nH]c3ccccc23)o1	S2 tox inconclusive, Nrf2 block inconclusive
Cc1oc2ncnc(N3CCCCC3)c2c1C(=O)NCC1CCN(Cc2ccccc2F)CC1	Nrf2 block inconclusive
CN(C)S(=O)(=O)c1cc(NC(=O)CSc2nn(-c3ccc(Cl)cc3)c(=S)s2)ccc1Cl	TGFb inhibitor 11.2µM, ATXN2 expr inh inconclusive, Nrf2 block inconclusive | TGFb CAGA inh 3.66µM | HepG2 tox-2 inconclusive | TGFb CCL64 inh inconclusive | TGFb COP inh inactive
O=C(N/N=C/c1ccc2c(c1)OCO2)c1cc(-c2ccccc2Cl)nc2ccccc12	TGFb inhibitor inconclusive | TGFb CAGA inh inactive | HepG2 tox-2 inactive | TGFb CCL64 inh inactive | TGFb COP inh inactive
Cc1cccc(OCc2nc(CC(=O)Nc3ccc(C)c(C)c3)cs2)c1	none
Oc1ccc(C[C@H]2CNC(=S)N2CC2CCCN2C[C@H](Cc2ccccc2)N2C[C@H](Cc3ccc(O)cc3)N(CC3CCCCC3)C2=S)cc1 (some centres undefined)	TGFb inhibitor 5.6µM, S2 tox inconclusive, ATXN2 expr inh inconclusive (no result: A549 viability, Nrf2 block) | TGFb CAGA inh 15µM | HepG2 tox-2 inconclusive | TGFb CCL64 inh 4.1µM | TGFb COP inh inactive
CC(C)=CNNC(=O)c1ccc(O)cc1	none (no result: A549 viability, S2 tox, ATXN2 expr inh, Nrf2 block)
CCCS(=O)(=O)NC(=O)C1(C)CCCN(C(=O)c2c(OC)cccc2OC)C1 (centres undefined)	none (no result: A549 viability, Nrf2 block)
COc1ccc(NC(=O)Cn2cc(C(=O)c3ccccc3OC)c(=O)c3ccc(C)nc32)cc1OC	S2 tox inconclusive
OC(CNCC(c1ccc(Cl)cc1Cl)c1c[nH]c2ccccc12)c1ccccc1 (centres undefined)	TGFb inhibitor 7.1µM, A549 viability inconclusive, S2 tox inconclusive, ATXN2 expr inh inconclusive, Nrf2 block inconclusive | TGFb CAGA inh inconclusive | HepG2 tox-2 16µM | TGFb CCL64 inh inconclusive | TGFb COP inh inconclusive
CS(=O)(=O)N1CCN(c2ccc(NC(=O)c3ccc([N+](=O)[O-])o3)cc2)CC1	TGFb inhibitor 4µM, A549 viability 13µM, HepG2 tox-1 5.6µM, S2 tox inconclusive (no result: ATXN2 expr inh) | TGFb CAGA inh 2.9µM | HepG2 tox-2 15µM | TGFb CCL64 inh inconclusive | TGFb COP inh inactive
Cc1cc2c(s1)c1cnn(Cc3cccc(C)c3F)c(=O)c1n2C	none (no result: TGFb inhibitor, HepG2 tox-1, S2 tox, ATXN2 expr inh)
CCCc1nnc(NC(=O)C(CC)OC(=O)c2cc(C)nc3ccccc23)s1 (centres undefined)	TGFb inhibitor inconclusive | TGFb CAGA inh inconclusive | HepG2 tox-2 inactive | TGFb CCL64 inh inactive | TGFb COP inh inactive

Assay outcomes as filed in PubChem.
